Reference: PubChem BioAssay AID1159580 (chemical genetic matrix, 2015)
Screen size: about 5,500 compounds; about 2,000 (36%) were called active. Roughly 18% stayed inconclusive and do not appear here. The list shows a part of the results. Values without a mark were called inactive. Cut-off read from the data, not from the text of the source: active = normalized growth mostly below about 0.91 (no sharp cut-off); inconclusive = no clear call, values can overlap the other calls; inactive = mostly above about 0.92.

Test: chemical genetic growth profiling, strain panel (AID 1159580);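 note: tested at 20 µM; growth read once vehicle control cultures reached saturation at 30 °C; 1 = growth at the plate median or of vehicle wells; lower values mean less growth of the strain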
Conditions: growth OD
[1] = S. cerevisiae deletion strains, locus YHR030C, strain SLT2, active compounds read low

CN(C)C=Nc1nc2c(s1)CCc1ccccc1-2
normalized growth (S. cerevisiae deletion strains, locus YAL013W, strain DEP1, active compounds read low): 0.953
normalized growth (S. cerevisiae deletion strains, locus YBR229C, strain ROT2, active compounds read low): 0.975
normalized growth (S. cerevisiae deletion strains, locus YDL101C, strain DUN1, active compounds read low): 0.964
normalized growth (S. cerevisiae deletion strains, locus YDR150W, strain NUM1, active compounds read low): 0.934
normalized growth (S. cerevisiae deletion strains, locus YEL061C, strain CIN8, active compounds read low): 0.878 (active)
normalized growth (S. cerevisiae deletion strains, locus YGR078C, strain PAC10, active compounds read low): 0.989
normalized growth [1]: 0.477 (active)
normalized growth (S. cerevisiae deletion strains, locus YHR087W, strain rtc3, active compounds read low): 1.01
normalized growth (S. cerevisiae deletion strains, locus YJL187C, strain SWE1, active compounds read low): 0.972
normalized growth (S. cerevisiae deletion strains, locus YJR043C, strain POL32, active compounds read low): 0.994
normalized growth (S. cerevisiae deletion strains, locus YJR075W, strain HOC1, active compounds read low): 0.957
normalized growth (S. cerevisiae deletion strains, locus YLR039C, strain RIC1, active compounds read low): 0.794
normalized growth (S. cerevisiae deletion strains, locus YLR058C, strain SHM2 (second series), active compounds read low): 0.989
normalized growth (S. cerevisiae deletion strains, locus YLR085C, strain ARP6, active compounds read low): 0.622 (active)
normalized growth (S. cerevisiae deletion strains, locus YLR262C, strain YPT6, active compounds read low): 0.811 (active)
normalized growth (S. cerevisiae deletion strains, locus YML094W, strain GIM5, active compounds read low): 0.798 (active)
normalized growth (S. cerevisiae deletion strains, locus YMR219W, strain ESC1, active compounds read low): 0.991
normalized growth (S. cerevisiae deletion strains, locus YMR263W, strain SAP30, active compounds read low): 0.977
normalized growth (S. cerevisiae deletion strains, locus YNL153C, strain GIM3, active compounds read low): 0.968
normalized growth (S. cerevisiae deletion strains, locus YNL298W, strain CLA4 (second series), active compounds read low): 0.825 (active)
normalized growth (S. cerevisiae deletion strains, locus YNL322C, strain KRE1, active compounds read low): 0.994
normalized growth (S. cerevisiae deletion strains, locus YNR030W, strain Alg12, active compounds read low): 0.899
normalized growth (S. cerevisiae deletion strains, locus YPL055C, strain LGE1, active compounds read low): 0.799 (active)
normalized growth (S. cerevisiae deletion strains, locus YPL241C, strain CIN2, active compounds read low): 0.819 (active)
normalized growth (S. cerevisiae deletion strains, locus YPR135W, strain CTF4, active compounds read low): 0.635 (active)
normalized growth (S. cerevisiae strains, strain wild type, active compounds read low): 0.997

NCC1CCCCC1CC(=O)O (stereo not given)
normalized growth (S. cerevisiae deletion strains, locus YAL021C, strain ccr4, active compounds read low): 1.01
normalized growth (S. cerevisiae deletion strains, locus YAL026C, strain drs2, active compounds read low): 1.02
normalized growth (S. cerevisiae deletion strains, locus YAL030W, strain snc1, active compounds read low): 1.03
normalized growth (S. cerevisiae deletion strains, locus YBL061C, strain skt5, active compounds read low): 1.04
normalized growth (S. cerevisiae deletion strains, locus YBR009C, strain hhf1, active compounds read low): 0.988
normalized growth (S. cerevisiae deletion strains, locus YBR023C, strain chs3, active compounds read low): 1.02
normalized growth (S. cerevisiae deletion strains, locus YBR171W, strain sec66, active compounds read low): 1.03
normalized growth (S. cerevisiae deletion strains, locus YBR231C, strain swc5, active compounds read low): 1.01
normalized growth (S. cerevisiae deletion strains, locus YBR279W, strain paf1, active compounds read low): 1.03
normalized growth (S. cerevisiae deletion strains, locus YCL011C, strain gbp2, active compounds read low): 1.02
normalized growth (S. cerevisiae deletion strains, locus YCL016C, strain dcc1, active compounds read low): 1
normalized growth (S. cerevisiae deletion strains, locus YCL061C, strain MRC1, active compounds read low): 1.04
normalized growth (S. cerevisiae deletion strains, locus YCL069W, strain vba3, active compounds read low): 1.02
normalized growth (S. cerevisiae deletion strains, locus YCR088W, strain abp1, active compounds read low): 1.04
normalized growth (S. cerevisiae deletion strains, locus YDL005C, strain med2, active compounds read low): 1.02
normalized growth (S. cerevisiae deletion strains, locus YDL040C, strain nat1, active compounds read low): 1.02
normalized growth (S. cerevisiae deletion strains, locus YDR001C, strain nth1, active compounds read low): 1.02
normalized growth (S. cerevisiae deletion strains, locus YDR069C, strain doa4, active compounds read low): 1.05
normalized growth (S. cerevisiae deletion strains, locus YDR137W, strain rgp1, active compounds read low): 1.03
normalized growth (S. cerevisiae deletion strains, locus YDR159W, strain sac3, active compounds read low): 0.98
normalized growth (S. cerevisiae deletion strains, locus YDR195W, strain ref2): 0.989
normalized growth (S. cerevisiae deletion strains, locus YDR297W, strain sur2, active compounds read low): 1.05
normalized growth (S. cerevisiae deletion strains, locus YDR334W, strain swr1, active compounds read low): 1.02
normalized growth (S. cerevisiae deletion strains, locus YDR335W, strain msn5, active compounds read low): 1.03
normalized growth (S. cerevisiae deletion strains, locus YDR392W, strain spt3, active compounds read low): 0.95
normalized growth (S. cerevisiae deletion strains, locus YEL003W, strain gim4, active compounds read low): 1.03
normalized growth (S. cerevisiae deletion strains, locus YEL037C, strain rad23, active compounds read low): 1.02
normalized growth (S. cerevisiae deletion strains, locus YEL061C, strain CIN8 (second series), active compounds read low): 1.02
normalized growth (S. cerevisiae deletion strains, locus YER015W, strain faa2, active compounds read low): 1.03
normalized growth (S. cerevisiae deletion strains, locus YER016W, strain bim1, active compounds read low): 1
normalized growth (S. cerevisiae deletion strains, locus YER111C, strain swi4, active compounds read low): 1.01
normalized growth (S. cerevisiae deletion strains, locus YER155C, strain BEM2 (second series), active compounds read low): 1.07
normalized growth (S. cerevisiae deletion strains, locus YFR010W, strain ubp6, active compounds read low): 1.02
normalized growth (S. cerevisiae deletion strains, locus YGL167C, strain pmr1, active compounds read low): 1.03
normalized growth (S. cerevisiae deletion strains, locus YGL173C, strain kem1, active compounds read low): 1.04
normalized growth (S. cerevisiae deletion strains, locus YGL227W, strain vid30, active compounds read low): 1.03
normalized growth (S. cerevisiae deletion strains, locus YGL240W, strain doc1, active compounds read low): 1.04
normalized growth (S. cerevisiae deletion strains, locus YGL253W, strain hxk2, active compounds read low): 1.03
normalized growth (S. cerevisiae deletion strains, locus YHR013C, strain ard1, active compounds read low): 1.02
normalized growth (S. cerevisiae deletion strains, locus YHR027C, strain rpn1, active compounds read low): 1.01
normalized growth [1]: 0.999
normalized growth (S. cerevisiae deletion strains, locus YHR079C, strain IRE1, active compounds read low): 0.997
normalized growth (S. cerevisiae deletion strains, locus YHR142W, strain chs7, active compounds read low): 1.03
normalized growth (S. cerevisiae deletion strains, locus YJL092W, strain hpr5, active compounds read low): 1.03
normalized growth (S. cerevisiae deletion strains, locus YJL095W, strain BCK1 (second series), active compounds read low): 1.02
normalized growth (S. cerevisiae deletion strains, locus YJL095W, strain BCK1, active compounds read low): 0.988
normalized growth (S. cerevisiae deletion strains, locus YJL115W, strain asf1, active compounds read low): 1.03
normalized growth (S. cerevisiae deletion strains, locus YJL129C, strain trk1, active compounds read low): 1.04
normalized growth (S. cerevisiae deletion strains, locus YJL154C, strain vps35, active compounds read low): 1.01
normalized growth (S. cerevisiae deletion strains, locus YJL164C, strain tpk1, active compounds read low): 1.01
normalized growth (S. cerevisiae deletion strains, locus YJL166W, strain qcr8, active compounds read low): 1.05
normalized growth (S. cerevisiae deletion strains, locus YJR066W, strain TOR1, active compounds read low): 0.941
normalized growth (S. cerevisiae deletion strains, locus YKL160W, strain elf1, active compounds read low): 1.04
normalized growth (S. cerevisiae deletion strains, locus YKR026C, strain gcn3, active compounds read low): 1.02
normalized growth (S. cerevisiae deletion strains, locus YKR091W, strain srl3, active compounds read low): 1.02
normalized growth (S. cerevisiae deletion strains, locus YLL001W, strain dnm1, active compounds read low): 1.04
normalized growth (S. cerevisiae deletion strains, locus YLL026W, active compounds read low): 1.01
normalized growth (S. cerevisiae deletion strains, locus YLL041C, strain sdh2, active compounds read low): 1.02
normalized growth (S. cerevisiae deletion strains, locus YLR027C, strain aat2, active compounds read low): 1.04
normalized growth (S. cerevisiae deletion strains, locus YLR113W, strain HOG1, active compounds read low): 0.959
normalized growth (S. cerevisiae deletion strains, locus YLR221C, strain rsa3, active compounds read low): 1
normalized growth (S. cerevisiae deletion strains, locus YLR258W, strain gsy2, active compounds read low): 1.02
normalized growth (S. cerevisiae deletion strains, locus YLR262C, strain YPT6 (second series), active compounds read low): 1.04
normalized growth (S. cerevisiae deletion strains, locus YLR320W, strain mms22, active compounds read low): 1
normalized growth (S. cerevisiae deletion strains, locus YLR342W, strain FKS1, active compounds read low): 1.04
normalized growth (S. cerevisiae deletion strains, locus YLR357W, strain rsc2, active compounds read low): 1.04
normalized growth (S. cerevisiae deletion strains, locus YLR370C, strain arc18, active compounds read low): 1.03
normalized growth (S. cerevisiae deletion strains, locus YLR384C, strain iki3, active compounds read low): 1.02
normalized growth (S. cerevisiae deletion strains, locus YML120C, strain ndi1, active compounds read low): 1.03
normalized growth (S. cerevisiae deletion strains, locus YMR058W, strain fet3, active compounds read low): 1.04
normalized growth (S. cerevisiae deletion strains, locus YMR125W, strain sto1, active compounds read low): 0.985
normalized growth (S. cerevisiae deletion strains, locus YMR129W, active compounds read low): 1.02
normalized growth (S. cerevisiae deletion strains, locus YMR205C, strain PFK2, active compounds read low): 1.04
normalized growth (S. cerevisiae deletion strains, locus YMR231W, strain pep5, active compounds read low): 1.02
normalized growth (S. cerevisiae deletion strains, locus YNL071W, strain lat1, active compounds read low): 1.01
normalized growth (S. cerevisiae deletion strains, locus YNL183C, strain NPR1, active compounds read low): 0.912
normalized growth (S. cerevisiae deletion strains, locus YNL209W, strain ssb2, active compounds read low): 1.03
normalized growth (S. cerevisiae deletion strains, locus YNL248C, strain rpa49, active compounds read low): 1.01
normalized growth (S. cerevisiae deletion strains, locus YNL322C, strain KRE1 (second series), active compounds read low): 1.02
normalized growth (S. cerevisiae deletion strains, locus YNR049C, strain mso1, active compounds read low): 1.02
normalized growth (S. cerevisiae deletion strains, locus YOR001W, strain rrp6, active compounds read low): 1.04
normalized growth (S. cerevisiae deletion strains, locus YOR070C, strain gyp1, active compounds read low): 1.02
normalized growth (S. cerevisiae deletion strains, locus YOR080W, strain dia2, active compounds read low): 1.04
normalized growth (S. cerevisiae deletion strains, locus YOR083W, strain WHI5, active compounds read low): 1.01
normalized growth (S. cerevisiae deletion strains, locus YOR106W, strain vam3, active compounds read low): 1.06
normalized growth (S. cerevisiae deletion strains, locus YOR231W, strain MKK1, active compounds read low): 0.992
normalized growth (S. cerevisiae deletion strains, locus YOR265W, strain rbl2, active compounds read low): 1.03
normalized growth (S. cerevisiae deletion strains, locus YOR270C, strain vph1, active compounds read low): 1.04
normalized growth (S. cerevisiae deletion strains, locus YOR290C, strain snf2, active compounds read low): 1
normalized growth (S. cerevisiae deletion strains, locus YPL051W, strain arl3, active compounds read low): 1.03
normalized growth (S. cerevisiae deletion strains, locus YPL078C, strain atp4, active compounds read low): 1.05
normalized growth (S. cerevisiae deletion strains, locus YPL106C, strain sse1, active compounds read low): 1
normalized growth (S. cerevisiae deletion strains, locus YPL240C, strain hsp82, active compounds read low): 1.02
normalized growth (S. cerevisiae deletion strains, locus YPL256C, strain CLN2, active compounds read low): 0.961
